Here are results for 60 molecules from PubChem BioAssay AID2314 (National Center for Advancing Translational Sciences (NCATS), 2010).

The whole screen tested about 300,000 compounds, of which about 37,000 (12%) were called active. What follows is part of a selection rich in actives, with near analogues and random picks from the rest. A number with no mark means an inactive call. No stated cut-off is given here; in the data, active means max response mostly above about 13% (no sharp cut-off); inactive means mostly below about 14%.

A short description of this assay: Cycloheximide Counterscreen for Small Molecule Inhibitors of Shiga Toxin. Further: read at 38.3 µM for the half of the compounds with a filed dose; 0% is about no effect. The following applies: cell reporter, cycloheximide protein synthesis inhibition counterscreen; stronger effect = higher value.
In the case of `O=C(Nc1nnc(-c2ccc(F)cc2)s1)c1c(F)cccc1Cl`, the max response is -1.16%.
For `O=C(CCN1C(=O)c2ccccc2C1=O)NCCCn1ccnc1` the value was 4.07%; for `O=C(Cn1cnc([N+](=O)[O-])n1)NCCc1ccccc1`, 6.14%; for `CNC(=O)C(=O)N/N=C/c1ccccn1`, 6.76%.
As for `Clc1ccc(-c2cc(C3CCNCC3)[nH]n2)c(Cl)c1`, the figure is 9.48%; as for `O=C(CN(Cc1ccc(Br)cc1)S(=O)(=O)c1ccccc1)NCc1ccncc1`, -2.43%; as for `CN(c1cccc(NC(=O)c2ccc(CN3CCc4ccccc4C3)cc2)c1)S(C)(=O)=O`, -1.55%.
For `Cc1c(-c2nn(C)c(=O)c3ccccc23)oc2ccc(F)cc2c1=O` the value was -8.42%; for `CC1=NN(/C(=N\c2nnc(C)s2)Nc2ccccc2)[C@H](c2ccc(C)cc2)S1`, -0.911%.
`O=C(CSc1nc(C2CC2)nc2ccccc12)Nc1ccc2c(c1)OCCO2`: the max response is 1.1%.
Consider `COc1ccc(CCNC(=O)CN2C(=O)COc3ccc(S(=O)(=O)N4CCCC4)cc32)cc1OC`, for which the max response is -2.34%.
As for `CC(=O)c1ccc(N2CCN(C(=O)CCNC(=O)Cn3ccc4ccccc4c3=O)CC2)cc1`, the figure is -4.48%.
For `Cc1cc2cc3c(N)[nH]nc3nc2cc1C` the value was 20.7% (active); for `Cc1nnnn1/C(=C\c1ccccc1)C(=O)OCC(=O)N1CC2(C)CC1CC(C)(C)C2` (stereo not given), -5.53%.
As for `FC(F)(F)c1nnc2c3ccccc3c(Cl)nn12`, the max response was -3.49%.
As for `O=C(NCCc1ccco1)c1nn(Cc2ccccc2)c(=O)c2ccccc12`, the figure is 11.7% (active); as for `O=C(CC1Nc2ccccc2NC1=O)Nc1ccccc1` (stereo not given), 31% (active); as for `CCc1[nH]nc(C(=O)N2CCCC(CO)(Cc3ccc(F)cc3F)C2)c1C` (stereo not given), -3.79%.
As for `COC(=O)C1[C@H]2SC(C)(C)C(C(=O)OC)N2C(=O)N1Cc1nc2ccccc2s1` (stereo not given in full), the figure is 0.765%; as for `O=C(Nc1ccccc1C(F)(F)F)c1cc(-c2ccc(O)cc2)on1`, 37.9% (active).
As for `C[n+]1ccc(C(=O)NCc2ccccc2)cc1`, the max response is -2.14%.
As for `Brc1c(CSc2nncc3ccccc23)nc2ccccn12`, the max response is 38.5% (active).
As for `CCN(CC)c1ccc(NC(=O)CCc2nnc3ccc(N4CCCCC4)nn23)c(C)c1`, the figure is -1.8%; as for `CC(C)Cc1nc(Nc2ccc(S(=O)(=O)N3CCCC3)cc2)c2nnn(Cc3ccccc3)c2n1`, -1.7%; as for `COc1ccc(C(=O)C2CCCN(Cc3cccn3-c3ccccn3)C2)c(C)c1` (stereo not given), -2.02%.
For `O=C(OCC(=O)N1CCN(C(=O)c2ccco2)CC1)c1cccc(O)c1` the value was 5.85% (active); for `Cc1cc(C)cc(NC(=O)NC2CCN(CC(=O)Nc3cccc(Cl)c3C)CC2)c1`, -0.314%; for `Cc1ccc(COc2ccc(C(=O)NN)cc2)cc1`, 15.8%.
Consider `Cc1cc2c(C)nc(N/N=C/c3ccccc3)nc2o1`, for which the max response was 38% (active).
As for `C/C(=N\Nc1ccc([N+](=O)[O-])cc1)c1ccc(-n2nncc2C(C)(C)C)cc1`, the figure is -3.73%; as for `COc1ccc(S(=O)(=O)n2cnc3ccccc32)c(C)c1`, 8.08%; as for `Cc1ccc(C(=O)CCC(=O)N(C)CC(=O)Nc2c(Cl)cccc2Cl)cc1`, 1.06%.
Consider `Cc1ccc(N2C(=O)C3C4C=CC(CC4)C3C2=O)cc1Cl` (stereo not given), for which the max response is 0.718%.
Consider `COc1ccc(Cl)cc1NC(=O)NCC1CCN(Cc2ccccc2F)CC1`, for which the max response was -0.34%.
With `O=C(NCCc1c[nH]c2ccccc12)C1CCN(Cc2ccc(Br)cc2)CC1`, the max response was -1.22%.
For `O=C(C(NS(=O)(=O)c1cccc2nsnc12)c1ccccc1)N1CCN(c2ccccc2)CC1` (stereo not given), the max response was 4.26%.
As to `COc1ccc(-n2nnnc2SCC(=O)c2ccc(OC)c(OC)c2)cc1`, the max response was -0.506%.
For `COc1ccc(Nc2ncnc3ccc(Br)cc23)c(OC)c1` the value was 26.7% (active).
As for `Cc1cccc(Cn2cnc3c(N)c(C)c(C)cc32)c1`, the figure is -6.87%; as for `CCCc1nnc(NC(=O)CCC(=O)NC2CC2)s1`, -2.75%; as for `O=C(Cc1ccccn1)c1ccc(O)cc1O`, -6.13%.
As for `O=C(CCCN1CCc2[nH]c3ccc(F)cc3c2C1)c1ccc(F)cc1`, the figure is -1.91%; as for `Cc1c(S(=O)(=O)N2CC(C)CC(C)C2)c(=O)n(C)c(=O)n1C` (stereo not given), -2.35%; as for `O=C(COc1ccc(Cl)cc1)Nc1ccccc1CO`, 19.6% (active).
Regarding `COc1ccc(-c2cc(C(=O)n3cnc4ccccc43)c3ccccc3n2)cc1`, the max response is 16.1%.
As for `COc1ccc(-n2cc(CNC3CCOCC3)c(-c3cccc(F)c3)n2)cc1`, the figure is 1.41%; as for `COc1cccc(C(=O)N/N=C(\C)c2cccc(NC(=O)c3ccc(F)cc3)c2)c1OC`, 27.3% (active).
Take `CC(=O)Nc1ccc(NC(=O)CN2C(=O)COc3ccc(S(=O)(=O)N4CCCCC4)cc32)cc1`: the max response was -11.2%.
For `O=C(NCc1ccc2c(c1)OCO2)C12CC3CC(CC(C3)C1)C2` the value was -3.3%.
Regarding `CCN(CC)CCn1cnc2c1c(=O)[nH]c(=O)n2Cc1ccccc1`, the max response is -9.18%.
For `COc1ccc(/C=N/Nc2cc(N3CCOCC3)nc(C)n2)c(OC)c1` the value was -1.58%; for `O=C(Nc1cccc(Cl)c1)Nc1nnc(-c2ccccc2)o1`, -4.47%.
As for `O=C(Nc1ccccc1C(=O)Nc1ccncc1)c1ccc([N+](=O)[O-])cc1`, the figure is -2.91%; as for `CCOc1ccc(C(=O)Nc2cccc(SC)c2)cc1`, 43.4% (active).
For `CCCC1CCC(=NNC(=S)NCCc2ccccc2)CC1` (stereo not given) the value was 13.6%; for `CCOc1ccccc1N1CN(Cc2ccccc2)CNC1=S`, -1.15%; for `O=C(Cn1nc(C(=O)O)c2ccccc2c1=O)Nc1ccc(F)cc1`, 5.62%.
As for `Oc1ccc(C2Nc3cccc4cccc(c34)N2)cc1`, the max response was -1.27%.
For `COc1ccc(OC)c(Nc2nc3ccccc3n3cnnc23)c1` the value was -2.88%; for `C/C=C(/C)C(=O)O[C@@H]1c2cc3c(c4c2[C@@]2(CO4)C(=O)C(OC)=C(OC)C=C2C[C@@H](C)[C@H]1C)OCO3`, -1.03%.
